# Compounds with a hit are over-represented: about 10% of the library has one in this group of screens.
# RORgamma inh: qHTS for inhibitors of ROR gamma transcriptional activity; actives 5.4% (n = 310,000); Nuclear receptor ROR-gamma (Mus musculus), P51450; Drosophila S2 Gal4-RORgamma UAS-luciferase reporter, 20 h; AID 2551, 2010; Potency, µM (doses to about 53.6 µM), most hits filed as inhibitors; also: nearly all actives have a fitted effect of over 60% in size
# Target sequence (P51450 whole entry, looked up, the tested form may be a part): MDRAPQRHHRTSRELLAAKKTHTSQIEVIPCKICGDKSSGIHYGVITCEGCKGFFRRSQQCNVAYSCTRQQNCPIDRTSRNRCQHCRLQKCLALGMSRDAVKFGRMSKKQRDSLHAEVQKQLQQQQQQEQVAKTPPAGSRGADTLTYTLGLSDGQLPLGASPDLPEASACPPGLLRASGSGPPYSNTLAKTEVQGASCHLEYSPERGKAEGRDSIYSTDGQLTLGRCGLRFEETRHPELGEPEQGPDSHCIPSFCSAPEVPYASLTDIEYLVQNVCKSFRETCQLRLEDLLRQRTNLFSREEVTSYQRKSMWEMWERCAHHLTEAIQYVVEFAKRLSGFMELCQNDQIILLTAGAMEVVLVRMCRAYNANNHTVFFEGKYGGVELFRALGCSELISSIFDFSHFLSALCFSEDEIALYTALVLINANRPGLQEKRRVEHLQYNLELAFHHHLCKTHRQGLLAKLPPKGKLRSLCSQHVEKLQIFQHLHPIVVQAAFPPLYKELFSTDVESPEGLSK
#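 Drosophila Schneider cells stably carrying a metallothionein-driven Gal4 DBD–ROR gamma fusion and a UAS-Photinus luciferase reporter were exposed to compound for 1 hr, then induced with copper sulfate (700 uM final) for 20 hr at ambient temperature before luminescence reading.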
# Gal4-VP16 FLuc: VP16 counterscreen qHTS for inhibitors of ROR gamma transcriptional activity; Drosophila S2 Gal4-VP16 UAS-luciferase, luminescence, 20 h; Potency, µM (titrated, usually from 53.6 µM), usual class: inhibitors; actives 3.5% (n = 310,000); AID 2546, 2010;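 also: Gal4-VP16 expression switched on by copper sulfate through the metallothionein promoter; nearly all actives have a fitted effect of over 50% in size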
# KB-3-1 tox: qHTS assay for MDR1-selective chemotherapeutics: Primary screen using the parental adenocarcinoma cell KB-3-1; KB-3-1 viability, CellTiter-Glo ATP luminescence, 72 h; Potency, µM (doses to about 46.1 µM), hits mostly cytotoxic; actives 1.4% (n = 400,000); AID 1347075, 2019; also: nearly all actives have a fitted effect of over 60% in size
#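 Cytotoxicity measured as CellTiter-Glo luminescence after 72 h at 37 C. Compound titrations were pinned onto drug-naive KB-3-1 parental adenocarcinoma cells grown in DMEM with 10% FBS, and normalized data fitted to concentration-response curves.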
# KB-V1 MDR tox: qHTS assay for MDR1-selective chemotherapeutics: Primary screen using the drug-selected MDR subline cells KB-V1; KB-V1 MDR cells viability, CellTiter-Glo, 72 h; Potency, µM (series often up to 46.1 µM), hits mostly cytotoxic; actives 3.4% (n = 400,000); AID 1347076, 2019; also: nearly all actives have a fitted effect of over 60% in size
#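 Cells of the MDR subline KB-V1 are plated, dosed with compound at multiple concentrations, and incubated 72 h at 37 degrees C; CellTiter-Glo is then added and luminescence read after 10 min.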
# MCF10A rerep: A quantitative high throughput screen for small molecules that induce DNA re-replication in MCF 10a normal breast cells | actives 2.9% (n = 350,000) | MCF 10A DNA re-replication, Hoechst nuclear intensity, 48 h | AID 624296, 2012 | Potency, µM (doses to about 46.1 µM), usual class: activators; also: nearly all actives have a fitted effect of over 50% in size
# SW480 rerep: A quantitative high throughput screen for small molecules that induce DNA re-replication in SW480 colon adenocarcinoma cells; SW480 DNA re-replication, Hoechst DNA content imaging, 48 h; Potency, µM (doses to about 46.1 µM), hits mostly activators; actives 1.8% (n = 340,000); also: nearly all actives have a fitted effect of over 55% in size
#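 SW480 cells exposed to compounds for 48 hr at 37 C, 5% CO2, then Hoechst-stained 40 min. Nuclear DNA content imaged by fluorescence scanning (405 nm excitation, 500-530 nm emission); re-replication scored as increased high-intensity nuclei.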
# Hits are given with their value; - = inactive; ? = inconclusive; . = not tested or not shown; [ ] = remark or other dose. Calls follow the shape of the dose curve; as a rule, active = well fitted curve in the direction sought with a large enough effect; inconclusive = small, poorly fitted or top-dose-only effect, or another doubt; inactive = no such curve, though single readings can be large; an effect the other way counts as inactive or inconclusive.
SMILES,RORgamma inh,Gal4-VP16 FLuc,KB-3-1 tox,KB-V1 MDR tox,MCF10A rerep,SW480 rerep
Cc1ccc(N(C)C(=O)CN(C)S(=O)(=O)c2ccc3c(c2)n(C)c(=O)c(=O)n3C)cc1,-,-,-,-,-,-
Cc1nc2nc(NCc3ccccc3Cl)[nH]n2c(=O)c1Cc1ccccc1,.,.,-,?,.,.
O=C(Cn1nc2ccccc2n1)N/N=C/c1cc(Cl)cc([N+](=O)[O-])c1O,1.78µM,14.1µM,?,-,?,11.6µM
Cc1cc(Cl)ccc1OCC(=O)N1C(C)CCCC1C (configuration not stated),-,?,?,-,-,-
Cc1cc(NC(=O)CSc2nc(C(C)(C)C)nc3ccccc23)no1,-,-,-,?,?,?
COc1ccc(-c2nc3sc(CCNC(=O)c4cc(Cl)ccc4OC)c(C)n3n2)cc1,.,.,-,-,.,.
CC(Sc1nc2ccccc2n1C)C(=O)NC(c1ccccc1)c1ccccc1 (configuration not stated),-,-,-,8.2µM,?,?
COc1ccc(Cc2nnc(N/N=C/c3ccc(Br)cc3)[nH]c2=O)cc1OC,-,-,-,-,-,-
O=C(CCc1nc2ccccc2c(=O)[nH]1)Nc1ccc(F)cc1,-,-,-,-,-,-
CCCCOCCCNC(=O)C[C@@H]1C[C@@]2(C(=O)OCC)CCCC=C2N(CCc2ccc(OC)c(OC)c2)C1=O,.,.,-,?,.,.
CNC(=O)c1ccc2cc(OC)c(OC)cc2c1,.,.,-,-,.,.
Cn1nnnc1Sc1ncnc2scc(-c3cccc(S(C)(=O)=O)c3)c12,.,.,20.6µM,?,4.61µM,-
O=[N+]([O-])c1cnc(Sc2ccncn2)s1,3.2µM,3.2µM,18µM,?,-,?
CC1(C)C(=O)NC2=C1C(=O)C(=O)c1ccccc12,1.41µM,2.82µM,.,.,.,.
O=[N+]([O-])c1cncc([N+](=O)[O-])c1Nc1cccc(O)c1,?,11.2µM,?,23.1µM,-,?
O=C(Nc1cccc(F)c1)N1CC2(CCN(C(=O)c3cc(C(F)(F)F)cc(C(F)(F)F)c3)CC2)C1,-,-,.,.,.,.
Cn1c(-c2sc3cc(C(F)(F)F)cnc3c2-c2ccccn2)n[nH]c1=S,?,-,-,-,-,-
O=C(COC(=O)c1ccccc1C(=O)c1ccc(Cl)c([N+](=O)[O-])c1)NC1CCCCCC1,4.5µM,?,?,-,2.6µM,3.7µM
CN(Cc1ccccc1)C(=O)c1ccc([N+](=O)[O-])o1,-,?,-,?,16µM,6.5µM
O=C(CN1C(=O)/C(=C\c2cccc(Br)c2)Oc2ccccc21)NCCCN1CCOCC1,?,?,-,?,2.91µM,14.6µM
CC(C)(CO)NCc1cccs1,-,-,?,-,-,1.3µM
O=C(Nc1ccccn1)c1ccc2ccccc2n1,10µM,?,-,-,-,-[9.22 µM]
[O-]C(=C(C(=S)Nc1cccc2ccccc12)[n+]1cccc(CO)c1)c1ccc(Cl)s1,.,.,-,?,-,-
CN(C(=O)c1cc2nc(-c3ccc4c(c3)OCO4)cc(C(F)(F)F)n2n1)c1ccc(OC(F)(F)F)cc1,.,.,-,-,.,.
COc1cccc(OCCNC(=O)CSc2ccc(C(F)(F)F)cc2[N+](=O)[O-])c1,-,3.5µM,-,?,?,-
SMILES,RORgamma inh,Gal4-VP16 FLuc,KB-3-1 tox,KB-V1 MDR tox,MCF10A rerep,SW480 rerep
COc1ccccc1/C=N/n1c(N)c(C(=O)NC2CCCCC2)c2nc3ccccc3nc21,-,-,-,-,10µM,4.1µM
COc1ccccc1C(=O)N1CCN(S(=O)(=O)c2ccccc2)CC1,11µM,-,-,-,-,-
CC/C(=N/NC(=O)c1ccc(Br)o1)c1ccc(Cl)cc1,-,-,-,15µM,-,-
O=C(Cn1nc(C(F)(F)F)c2c1CCC2)N1CCN(c2ccccc2)CC1,-,-,-,16.4µM,?,-
CCNCc1ccccc1OCc1ccccc1,-,-,?,-,-,-
CCc1ccccc1-n1nnc(-c2nc(-c3ccccc3F)no2)c1C,.,.,-,-,.,.
CCC(C)C(=O)OC1CCC=C2C=CC(C)C(CCC3CC(O)CC(=O)O3)C21 (configuration not stated),.,.,13µM,18.4µM,-,?

# Bioassay records deposited in PubChem BioAssay by National Center for Advancing Translational Sciences (NCATS).
